# High-throughput results: PubChem BioAssay, National Center for Advancing Translational Sciences (NCATS)
# ELG1 DNA repair: qHTS screen for small molecules that inhibit ELG1-dependent DNA repair in human embryonic kidney (HEK293T) cells expressing luciferase-tagged ELG1 | HEK293T ELG1-luciferase reporter, luminescence, 16 h; DNA damage induced by 5-fluorouridine | Potency, µM (highest dose often 46.1 µM), for the others: top-dose activity change, negative = inhibition, actives largely listed as inhibitors | hit rate 2.3% among 330,000; also: % is scaled to controls: 0 for no effect and ±100 for the full control effect; nearly all actives have a fitted effect of over 55% in size
#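 Overnight (16 hr) co-exposure of 2,000 cells/well to 5-fluorouridine and compound at 37 °C preceded detection. Luciferase was quantified via ONE-Glo luminescence; loss of signal denotes inhibition.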
# Nrf2 inh: Nrf2 qHTS screen for inhibitors; A549 ARE-Fluc reporter, luciferase luminescence, 18-24 h; Potency, µM (titrated, usually from 46 µM), for inactives: at the top dose activity change, negative = inhibition, hits mostly inhibitors; hit rate 2.1% among 360,000; also: % is scaled to controls: 0 for no effect and ±100 for the full control effect; nearly all actives have a fitted effect of over 60% in size
#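 Two sequential reads on A549 ARE_Fluc cells exposed to compound for 18-24 h: a CellTiter-Fluor fluorescence read for viability, then a luciferase luminescence read for Nrf2/ARE activity.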
# Nrf2 ARE act: qHTS of Nrf2 Activators; Potency, µM (titrated, usually from 46.1 µM), without a hit: top-dose activation, most hits filed as activators; AREc32 ARE-luciferase reporter (MCF7-derived line), luminescence, 24 h; hit rate 0.31% among 410,000; also: % of control where 0% means no effect; nearly all actives have a fitted effect of over 65% in size
#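 Quantitative high-throughput format: AREc32 reporter cells, 1000 per well, received compound by pin transfer and were incubated 24 hr at 37 deg C, 5% CO2, before Steady-Glo luminescence detection.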
# mIDH1 inhibitor: qHTS for Inhibitors of mutant isocitrate dehydrogenase 1 (IDH1): qHTS | IDH1-R132H enzyme, NADPH consumption, diaphorase/resazurin fluorescence | Isocitrate dehydrogenase [NADP] cytoplasmic (Homo sapiens), O75874 | hit rate 0.093% among 390,000 | Potency, µM (doses to about 76.6 µM), for inactives: top-dose activity change, negative = inhibition, actives largely listed as inhibitors; also: % is scaled to controls: 0 for no effect and ±100 for the full control effect; nearly all actives have a fitted effect of over 65% in size
# Target sequence (O75874 whole entry R132H, stated change not applied): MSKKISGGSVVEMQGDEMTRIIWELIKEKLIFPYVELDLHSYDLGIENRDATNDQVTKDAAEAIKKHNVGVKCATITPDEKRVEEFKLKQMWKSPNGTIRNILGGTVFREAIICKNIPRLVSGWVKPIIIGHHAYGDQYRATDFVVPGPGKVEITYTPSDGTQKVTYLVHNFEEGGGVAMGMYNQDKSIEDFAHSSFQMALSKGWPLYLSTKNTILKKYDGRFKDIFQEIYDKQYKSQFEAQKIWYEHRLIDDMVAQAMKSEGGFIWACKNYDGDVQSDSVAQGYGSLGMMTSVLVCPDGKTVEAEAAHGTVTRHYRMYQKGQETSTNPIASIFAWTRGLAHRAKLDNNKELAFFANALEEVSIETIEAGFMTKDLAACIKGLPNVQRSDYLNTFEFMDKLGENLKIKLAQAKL
#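 IDH1-R132H (0.5 ug/mL) preincubated 30 min with compound, then NADPH (0.016 mM) and alpha-KG (2 mM) added; 80 min at RT, pH 7.5. Remaining NADPH coupled via diaphorase/resazurin to fluorescence (540/590 nm); concentration-response curves normalized to no-enzyme control.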
# A549 tox: Nrf2 qHTS screen for inhibitors: counterscreen for cytotoxicity. AID 504648, 2011. hit rate 0.16% among 390,000. A549 ARE-Fluc cells, CellTiter-Fluor viability, 18-24 h. Potency, µM (titrated, usually from 46 µM), for inactives: top-dose activity change, negative = cytotoxicity, usual class: inhibitors; also: % is scaled to controls: 0 for no effect and ±100 for the full control effect
#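 A549 ARE_Fluc cells in 5% FBS OPTI-MEM were exposed to compounds in concentration-response for 18-24 h at 37 deg C. Viability was read by CellTiter-Fluor fluorescence (Ex 405/Em 525) after 30 min, before the luciferase read.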
# Starred values were filed as active, the others as inactive; ? = inconclusive; · = no result given; [ ] = remark or other dose. A selection: hits, their analogues and other compounds. The true share with any hit is near 3.8%. Calls follow the shape of the dose curve; as a rule, active = well fitted curve in the direction sought with a large enough effect; inconclusive = small, poorly fitted or top-dose-only effect, or another doubt; inactive = no such curve, though single readings can be large; an effect the other way counts as inactive or inconclusive. Potency is read from the fitted curve at half-maximal effect.
SMILES,ELG1 DNA repair,Nrf2 inh,Nrf2 ARE act,mIDH1 inhibitor,A549 tox
COc1ccc(-c2cn3nc(SCC(=O)Nc4cccc(C)c4C)ccc3n2)cc1,·,·,0%,0%,5%
Cc1ccc(CNS(=O)(=O)c2cc3c(cc2Cl)NC(=O)CO3)o1,·,·,6%,17%,3%
O=C(Nc1nnc(-c2ccccc2)s1)C1CCCN(C(=O)c2ccoc2)C1 (stereo not given),·,3%,·,·,0%
CN(CC(=O)Nc1ccc(F)c(F)c1F)C(=O)/C=C/c1ccco1,?,-7%,13µM*,0%,1%
Cc1cc(-c2ccc(C(C)C)c(S(=O)(=O)N3CCOc4ccccc43)c2)on1,?,21µM*,1%,14%,9%
COC(=O)c1ccc(Oc2nc(Nc3ccc(C)c(C)c3)nc(N(C)C)n2)cc1,21µM*,?,0%,6%,-20%
CSc1nc(N)nc(SCC(=O)Nc2ccc(Cl)cc2)c1C#N,-3%,15µM*,17%,0%,?
CCN1C(=O)[C@@H]2Cc3c([nH]c4ccccc34)C(c3ccc(OC)cc3)N2C1=S (stereo not given in full),?,?,8%,-10%,11%
Cc1ccc(-c2nnn(CC(=O)N(Cc3cccs3)C(C(=O)NC3CCCC3)c3ccncc3)n2)cc1 (stereo not given),?,6.5µM*,5%,-3%,-17%
O=C(/C=C/Nc1ccccc1)c1ccccc1,?,?,10µM*,4%,-3%
Cn1c(SCC(=O)N2CCOCC2)ncc(C(=O)Nc2ccc(F)cc2)c1=O,·,·,4%,6%,-1%
CN(C)CCNc1ncnc2c1ncn2[C@H]1CN(Cc2ccc3c(c2)OCO3)C[C@@H](CO)O1,·,·,0%,·,·
CCC(C(=O)NCCc1ccccc1OC)n1nc(C)c2c(C)n(-c3ccccc3)nc2c1=O (stereo not given),?,?,1%,-5%,0%
Cc1ccc(S(=O)(=O)NCc2ccc(C(=O)N3CCN(c4ccccn4)CC3)cc2)cc1,?,-27%,0%,5%,1%
COc1ccccc1NS(=O)(=O)c1ccc(NC(=O)c2ccccn2)cc1,0%,21µM*,2%,-4%,-13%
Cc1cccc(CSc2nc(=O)c3c(n2C)NC(=O)CC3c2cc(F)cc(F)c2)c1 (stereo not given),·,-6%,-1%,0%,14%
Cc1c(Cl)cccc1-c1ccc(C(=O)N2CCN(c3ccc([N+](=O)[O-])cc3)CC2)o1,16µM*,?,3%,10%,-29%
Cc1cccc(NC(=O)CSc2nnc(CN3CCOCC3)n2C)c1C,-3%,19%,-1%,3%,1%
CC1CCc2onc(C(=O)N3CCN(c4cccc(C(F)(F)F)c4)CC3)c2C1 (stereo not given),·,21µM*,0%,17%,-3%
O=C(O)c1ccccc1NCc1cccnc1,·,?,4%,2%,7%
Cc1cccc(N2CCN(C(=O)C3CCN(S(=O)(=O)N4CCOCC4)CC3)CC2)c1C,18µM*,21µM*,4%,10%,2%
COc1ccc(/C=C2\Sc3ccc(C(=O)N4CCCC4)cc3N(C)C2=O)cc1OC,?,?,6%,-5%,2%
